About 83,000 compounds went through this panel and 20% of them were active in at least one assay; those are over-represented in the sample as a whole.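 Values shown are percent growth following 48 h exposure of cells in 96-well plates to a single concentration of compound; below 10 was considered active.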 Calls of active or inactive are those of the source.
Key:
Assay in all cases: NCI-60 one-dose screen, 48 h (100 = growth as untreated, 0 = no growth, -100 = all killed)
Details in all cases: 10 µM unless noted
HCT-15 colon = system: HCT-15 colon
HT29 colon = system: HT29 colon
SNB-75 CNS = system: SNB-75 CNS
SNB-19 CNS = system: SNB-19 CNS
U251 CNS = system: U251 CNS
PC-3 prostate = system: PC-3 prostate
SK-MEL-5 melanoma = system: SK-MEL-5 melanoma
UACC-62 melanoma = system: UACC-62 melanoma
LOX IMVI melanoma = system: LOX IMVI melanoma
SK-MEL-28 melanoma = system: SK-MEL-28 melanoma
SK-MEL-2 melanoma = system: SK-MEL-2 melanoma
EKVX NSCLC = system: EKVX NSCLC
SN12C renal = system: SN12C renal
UO-31 renal = system: UO-31 renal
TK-10 renal = system: TK-10 renal
ACHN renal = system: ACHN renal
CAKI-1 renal = system: CAKI-1 renal
A498 renal = system: A498 renal
CCRF-CEM leukemia = system: CCRF-CEM leukemia
MOLT-4 leukemia = system: MOLT-4 leukemia

Measured: growth

c1cc(OCCN2CCCCCC2)ccc1CNc1ccc2nc(CCC3CCCCC3)[nH]c2c1
active: HCT-15 colon 3.08% | HT29 colon 8.15% | SK-MEL-5 melanoma -86.3% | LOX IMVI melanoma -67.4% | SK-MEL-28 melanoma -8.14%
inactive: SNB-75 CNS 74.2% | SNB-19 CNS 79.5% | U251 CNS 45.2% | PC-3 prostate 50.5% | UACC-62 melanoma 83.9% | SK-MEL-2 melanoma 75% | EKVX NSCLC 79.8% | SN12C renal 54.7% | UO-31 renal 10.8% | TK-10 renal 88.7% | ACHN renal 80.6% | CAKI-1 renal 42.8% | A498 renal 62.5% | CCRF-CEM leukemia 29.5% | MOLT-4 leukemia 25.5%

Nc1c(C(=O)Nc2cccc3ncccc23)sc2nc3c(cc12)CN(Cc1ccccc1)CC3
inactive: HCT-15 colon 74.2% | HT29 colon 81.7% | SNB-75 CNS 84.2% | SNB-19 CNS 82.3% | U251 CNS 88% | PC-3 prostate 77% | SK-MEL-5 melanoma 19.2% | UACC-62 melanoma 53.5% | LOX IMVI melanoma 88.6% | SK-MEL-28 melanoma 81.7% | SK-MEL-2 melanoma 57.3% | EKVX NSCLC 76.4% | SN12C renal 82.1% | UO-31 renal 70.2% | TK-10 renal 89.4% | ACHN renal 88.6% | CAKI-1 renal 74.1% | A498 renal 72.1% | CCRF-CEM leukemia 69.6% | MOLT-4 leukemia 48.5%

CCCc1cc(=O)oc2c(C(=O)CC(C)C)c(O)c(CC=C(C)C)c(O)c12
inactive: HCT-15 colon 16.9% | HT29 colon 57.3% | SNB-75 CNS 52.6% | SNB-19 CNS 21.5% | U251 CNS 22.5% | LOX IMVI melanoma 33.8% | SK-MEL-28 melanoma 26.3% | SK-MEL-2 melanoma 14.1% | EKVX NSCLC 13.7% | SN12C renal 11.6% | UO-31 renal 20% | TK-10 renal 27.4% | ACHN renal 27.5% | CAKI-1 renal 11.1% | CCRF-CEM leukemia 12.9% | MOLT-4 leukemia 19.1%
active: PC-3 prostate 6.87% | SK-MEL-5 melanoma -45.8% | UACC-62 melanoma -1.35% | A498 renal -16.3%

COc1cc(/C=C/C(=O)c2cc(OC)c(OC)c(OC)c2)ccc1Oc1nc2c(c(=O)n(C)c(=O)n2C)n1C
active: HCT-15 colon 0.728% | HT29 colon -51.1% | U251 CNS -81.9% | PC-3 prostate 7.57% | UACC-62 melanoma -74.1% | LOX IMVI melanoma -81.1% | SK-MEL-28 melanoma -45.3% | EKVX NSCLC 1.98% | UO-31 renal -92.1% | TK-10 renal -8.16% | ACHN renal -21.9% | CAKI-1 renal -47.2% | CCRF-CEM leukemia 5.81% | MOLT-4 leukemia 2.13%
inactive: SNB-75 CNS 31% | SNB-19 CNS 18.7% | SK-MEL-5 melanoma 28.9% | SK-MEL-2 melanoma 76.3% | SN12C renal 11.6% | A498 renal 29.4%

O=C(N/N=C/c1ccc(Cl)cc1)c1ccc(NC(=O)c2ccccn2)cc1
inactive: HCT-15 colon 62.8% | HT29 colon 71.8% | SNB-19 CNS 64.9% | U251 CNS 18.3% | PC-3 prostate 79.8% | SK-MEL-5 melanoma 39.7% | UACC-62 melanoma 62% | LOX IMVI melanoma 54% | SK-MEL-28 melanoma 52.1% | SK-MEL-2 melanoma 78.7% | EKVX NSCLC 68.2% | SN12C renal 38.2% | TK-10 renal 47.3% | CAKI-1 renal 41.2% | A498 renal 81.2% | CCRF-CEM leukemia 91% | MOLT-4 leukemia 79.5%
active: SNB-75 CNS -16% | UO-31 renal 0.719% | ACHN renal -0.994%

O=C(/C=C/c1ccccc1)c1cccc2ccccc12
inactive: HCT-15 colon 26.5% | SNB-75 CNS 17.4% | SNB-19 CNS 56.7% | U251 CNS 29.6% | PC-3 prostate 45.2% | SK-MEL-5 melanoma 59.2% | UACC-62 melanoma 36.1% | LOX IMVI melanoma 57.8% | SK-MEL-28 melanoma 68.3% | EKVX NSCLC 65.1% | SN12C renal 46.3% | UO-31 renal 46.9% | TK-10 renal 22.5% | ACHN renal 43.1% | CAKI-1 renal 40.7% | A498 renal 50.1%
active: HT29 colon 3.24% | SK-MEL-2 melanoma 5.16% | CCRF-CEM leukemia 3.83% | MOLT-4 leukemia 6.46%

CC(C)(C)c1ccc(C(=O)N/N=C/c2ccc(O)cc2O)cc1
active: SK-MEL-5 melanoma -46.1% | UACC-62 melanoma 4.25% | LOX IMVI melanoma 2.62% | CCRF-CEM leukemia 9.83%
inactive: HCT-15 colon 14.1% | HT29 colon 26.4% | SNB-75 CNS 37.6% | SNB-19 CNS 28.4% | U251 CNS 19.6% | PC-3 prostate 34.9% | SK-MEL-28 melanoma 27.8% | SK-MEL-2 melanoma 38.3% | EKVX NSCLC 21.5% | SN12C renal 23.3% | UO-31 renal 12.2% | TK-10 renal 40.1% | ACHN renal 15.2% | CAKI-1 renal 15% | A498 renal 13.6% | MOLT-4 leukemia 13.3%

O=C(O)c1cn(C2CC2)c2cc(N3CCN(C(=O)N/N=C/c4cccc5ccccc45)CC3)c(F)cc2c1=O
inactive: HCT-15 colon 97.9% | HT29 colon 105% | SNB-75 CNS 97% | SNB-19 CNS 85.9% | U251 CNS 100% | PC-3 prostate 105% | SK-MEL-5 melanoma 94% | UACC-62 melanoma 88.7% | LOX IMVI melanoma 67.8% | SK-MEL-28 melanoma 98.1% | SK-MEL-2 melanoma 101% | EKVX NSCLC 102% | SN12C renal 96.6% | UO-31 renal 80.1% | TK-10 renal 94.1% | ACHN renal 101% | CAKI-1 renal 90.1% | A498 renal 86.1% | CCRF-CEM leukemia 112% | MOLT-4 leukemia 100%

Cc1ccc2c(c1)nc(C)n2-c1ncnc2c1CC(C)c1cc(O)ccc1N2C (stereo not given)
active: A498 renal 6.65% | CCRF-CEM leukemia 9.39%
inactive: HCT-15 colon 26.7% | HT29 colon 36.8% | SNB-75 CNS 25.3% | SNB-19 CNS 48.7% | U251 CNS 20% | PC-3 prostate 29.6% | SK-MEL-5 melanoma 23.7% | UACC-62 melanoma 39.3% | LOX IMVI melanoma 43% | SK-MEL-28 melanoma 61.1% | SK-MEL-2 melanoma 21.4% | EKVX NSCLC 44.2% | SN12C renal 52.3% | UO-31 renal 47.9% | TK-10 renal 56.1% | ACHN renal 49.5% | CAKI-1 renal 42.4% | MOLT-4 leukemia 13.4%

CC(C)Cc1nc(Nc2ccccc2)[nH]c(=O)c1C#N
inactive: HCT-15 colon 60.5% | HT29 colon 51.7% | SNB-75 CNS 62.4% | SNB-19 CNS 54.8% | U251 CNS 55.8% | PC-3 prostate 38% | SK-MEL-5 melanoma 48.7% | UACC-62 melanoma 19.5% | LOX IMVI melanoma 48.7% | SK-MEL-28 melanoma 55.9% | SK-MEL-2 melanoma 40.5% | EKVX NSCLC 59.4% | SN12C renal 52.8% | UO-31 renal 14% | TK-10 renal 82% | ACHN renal 57.5% | CAKI-1 renal 50.9% | A498 renal 19.4% | CCRF-CEM leukemia 60.2% | MOLT-4 leukemia 61.6%

Cn1c(=O)c2[nH]c(SC/C(=N/O)c3ccc(Br)cc3)nc2n(C)c1=O
inactive: HCT-15 colon 76.4% | HT29 colon 70% | SNB-19 CNS 38.6% | PC-3 prostate 49.3% | SK-MEL-5 melanoma 33.4% | LOX IMVI melanoma 36.9% | SK-MEL-28 melanoma 45.6% | SK-MEL-2 melanoma 33.6% | EKVX NSCLC 43.2% | SN12C renal 17% | CCRF-CEM leukemia 83.9% | MOLT-4 leukemia 94.7%
active: SNB-75 CNS -27.2% | U251 CNS 1.08% | UACC-62 melanoma -14.2% | UO-31 renal 4.1% | TK-10 renal -30.6% | ACHN renal -58.4% | CAKI-1 renal -45.3% | A498 renal -80%

O=C(C1=Cc2cc3ccccc3n2Cc2cnnn21)c1ccc(F)cc1
inactive: HCT-15 colon 95.8% | HT29 colon 112% | SNB-75 CNS 86.2% | SNB-19 CNS 94.1% | U251 CNS 98.2% | PC-3 prostate 92.3% | SK-MEL-5 melanoma 96% | UACC-62 melanoma 90.9% | LOX IMVI melanoma 98.8% | SK-MEL-28 melanoma 105% | SK-MEL-2 melanoma 103% | EKVX NSCLC 96.2% | SN12C renal 97.6% | UO-31 renal 88.6% | TK-10 renal 107% | ACHN renal 103% | CAKI-1 renal 90.9% | A498 renal 79.9% | CCRF-CEM leukemia 97.8% | MOLT-4 leukemia 89%

CCN(CC)CCOc1ccc2ccc(=O)oc2c1
inactive: HCT-15 colon 104% | HT29 colon 102% | SNB-75 CNS 107% | SNB-19 CNS 98.5% | U251 CNS 101% | PC-3 prostate 21.3% | SK-MEL-5 melanoma 102% | UACC-62 melanoma 94.8% | LOX IMVI melanoma 101% | SK-MEL-28 melanoma 99.6% | SK-MEL-2 melanoma 103% | EKVX NSCLC 105% | SN12C renal 100% | UO-31 renal 82.9% | TK-10 renal 97.7% | ACHN renal 97% | CAKI-1 renal 90.9% | A498 renal 98.5%
active: CCRF-CEM leukemia 3.66% | MOLT-4 leukemia 4.48%

COc1ccc(-c2nc3ccc(C)cc3c3c2c(=O)n(C)c(=O)n3C)cc1OC
inactive: HCT-15 colon 108% | HT29 colon 108% | SNB-75 CNS 92.9% | SNB-19 CNS 98.7% | U251 CNS 96.9% | PC-3 prostate 97.5% | SK-MEL-5 melanoma 103% | UACC-62 melanoma 89.5% | LOX IMVI melanoma 95.6% | SK-MEL-28 melanoma 112% | SK-MEL-2 melanoma 123% | EKVX NSCLC 102% | SN12C renal 98% | UO-31 renal 106% | TK-10 renal 106% | ACHN renal 97.7% | CAKI-1 renal 88.4% | A498 renal 94% | CCRF-CEM leukemia 92.3% | MOLT-4 leukemia 101%

Oc1ccc(-c2nc3ccc4[nH]ncc4c3c3c2CCCC3)c(F)c1
inactive: HCT-15 colon 15.8% | HT29 colon 42.5% | SNB-75 CNS 17% | SNB-19 CNS 60.5% | U251 CNS 38.3% | PC-3 prostate 33.8% | UACC-62 melanoma 11.7% | LOX IMVI melanoma 27.8% | SK-MEL-28 melanoma 17.5% | EKVX NSCLC 38.3% | SN12C renal 44.8% | UO-31 renal 17.5% | TK-10 renal 29.2% | ACHN renal 11.9% | CAKI-1 renal 13% | A498 renal 30.1% | CCRF-CEM leukemia 12%
active: SK-MEL-5 melanoma 3.31% | SK-MEL-2 melanoma -13.3% | MOLT-4 leukemia 2.01%
